# Data reported in PubChem BioAssay (NCATS).
# Records with an inconclusive call do not appear. A call without a number means that no potency is given here. Calls of active or inactive are those of the source. The call rests on the fitted dose curve; in most records, active means well fitted cell-killing curve with a large enough effect; inconclusive means small, poorly fitted or top-dose-only effect; inactive means flat fitted curve, though single readings scatter.
# Experiment: Cell Viability - NIH 3T3 (AID 541); further: nearly all actives have a fitted effect of over 25% in size
# Details: NIH 3T3 cell viability, qHTS; activity change, negative = cytotoxicity: at 92.2 µM (top of the series)
# Excerpt: NIH Chemical Genomics Center [NCGC]
# NIH Molecular Libraries Screening Centers Network [MLSCN]
# National Institutes of Environmental Health Sciences [NIEHS]
# National Toxicology Program [NTP]
# We have developed a 1536-well cell-based assay for quantitative high throughput screening (qHTS) against a number of cell lines to determine in vitro cytotoxicity of small molecules. This particular assay uses the NIH 3T3 fibroblast cell line which is established from NIH Swiss mouse embryo.
# NCGC Assay Protocol Summary:
# The CellTiter-Glo luminescent cell viability assay (Promega) is a homogeneous method to measure the number of viable cells in culture. The end point readout of this assay is based on quantitation of intracellular ATP, an indicator of metabolic activity, using the luciferase reaction. Luciferase catalyzes the oxidation of beetle Luciferin to oxyluciferin and light in the presence of ATP. The luminescent signal is proportional to amount of ATP present.
# Using the CellTiter-Glo luminescent cell viability assay, the amount of cellular ATP was measured in the NIH 3T3 cell line with complete culture medium following compound treatment for 40 hours. The assay was performed in opaque white Kalypsys 1536-well plates. In the screen, tamoxifen and doxorubicin were used as positive controls. Library compounds were measured for their ability to cause acute toxicity in the cell line, as reflected by a decrease in intracellular ATP levels, in a concentration-dependent manner. […] AC50 values were determined from concentration-response data modeled with the standard Hill equation.
# qHTS protocol for CellTiter Glo NIH 3T3 cellular assay
# [Step] [Parameter] [Value] [Description]
# 1. Reagent; 5 uL; 1000 NIH 3T3 cells/well
# 2. Time; 5 hr; 37 °C incubation
# 4. Controls; 23 nL; Tamoxifen 0.34 uM to 100 uM & Doxorubicin 0.02 nM to 100 uM
# 5. Time; 40 hr; 37 °C incubation
# 6. Reagent; 5 uL; CellTiter Glo reagent
# 7. Time; 20 min; Room Temperature
# 8. Detection; Luminescence; Viewlux plate reader
# Keywords: cell viability, cytotoxicity, NIH 3T3 cell line, luminescence, NTPHTS, NTPHTS_NCGC, NIEHS, EPA, DSSTox, MLSMR, MLSCN, NIH Roadmap, qHTS, NCGC
# Potency means the concentration at half of the fitted maximal effect.
SMILES,Potency,"activity change, negative = cytotoxicity"
CC1(C)S[C@@H]2[C@H](NC(=O)[C@H](N)c3ccccc3)C(=O)N2[C@H]1C(=O)O,inactive,
C#C[C@]1(O)CC[C@H]2[C@@H]3CCc4cc(O)ccc4[C@H]3CC[C@@]21C,inactive,
N=C1N=C(N)c2cc3ccccc3cc21,,-134% (active)
CN1CCC[C@H]1c1cccnc1,inactive,
CCCOC(=O)c1ccc(O)cc1,inactive,
O=C(O)/C=C\C(=O)O,inactive,
c1ccc2sc(SSc3nc4ccccc4s3)nc2c1,inactive,
NCCO,inactive,
Nc1ccc(O)c(C(=O)O)c1,inactive,
COc1cc(CNC(=O)CCCC/C=C/C(C)C)ccc1O,5.01 µM (active),
O=C1CN(/N=C/c2ccc([N+](=O)[O-])o2)C(=O)N1,,-97.7% (active)
Nc1ccc([N+](=O)[O-])cc1O,20 µM (active),
CCCCCCCCCCCCCCCCCC(=O)O,inactive,
CN(C)c1ccc(C(=C2C=CC(=[N+](C)C)C=C2)c2ccccc2)cc1,0.2 µM (active),
S=c1[nH]c2ccccc2s1,,-146% (active)
CN(C)CCC(c1ccc(Cl)cc1)c1ccccn1 (stereo not given),inactive,
O=C(O)c1cc(O)c(O)c(O)c1,,-98.1% (active)
Nc1ccc(O)c([N+](=O)[O-])c1,25.1 µM (active),
Oc1ccccc1O,1.26 µM (active),
c1cnc2c(c1)ccc1cccnc12,2.51 µM (active),
